Screens from PubChem.
GPR151 ag: human GPR151 activation | PathHunter beta-arrestin GPR151 cells, luminescence | activation, % at 11.2 µM | 650,000 tested, 1% active; in the data active means activation above about 4.9%
Target sequence (Q8TDV0 whole entry, looked up): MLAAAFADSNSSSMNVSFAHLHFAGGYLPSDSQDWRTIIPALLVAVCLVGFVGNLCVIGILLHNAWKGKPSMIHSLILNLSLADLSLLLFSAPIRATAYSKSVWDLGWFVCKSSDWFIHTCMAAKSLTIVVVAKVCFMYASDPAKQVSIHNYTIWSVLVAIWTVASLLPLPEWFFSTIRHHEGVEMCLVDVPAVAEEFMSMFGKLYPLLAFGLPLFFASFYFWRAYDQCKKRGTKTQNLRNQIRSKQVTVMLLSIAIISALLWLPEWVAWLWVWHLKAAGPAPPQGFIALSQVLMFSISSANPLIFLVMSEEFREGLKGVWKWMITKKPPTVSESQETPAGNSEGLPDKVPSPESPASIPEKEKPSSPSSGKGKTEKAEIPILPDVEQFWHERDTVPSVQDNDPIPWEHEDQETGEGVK
MITF primary: inhibitors of human MITF. O75030. 650,000 tested, 0.91% active. AlphaScreen MITF homodimerization, bead proximity signal. AID 1259374. inhibition, % at 2.6 µM; in the data active means inhibition above about 50%
FBW7 activator: human FBW7 E3 ligase activation, primary screen; 650,000 tested, 0.13% active; Q969H0; AlphaScreen FBW7–phospho-cyclin E peptide binding, activator screen; normalized activity (activation), % at 26.1 µM; in the data active means normalized activity above about 1.9%;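 further: purified mutant Fbw7 with reduced substrate affinity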
TEAD-YAP inh: TEAD-YAP interaction inhibition | AID 1259422 | HEK-TIYL cells, TEAD-Gal4/YAP UAS-luciferase luminescence | inhibition, % at 9.12 µM | 640,000 tested, 1.4% active; in the data active means inhibition above about 32%
GPR151 conf act: confirmation of human GPR151 activators; shares compounds with GPR151 ag; GPR151 PathHunter beta-arrestin cells, luminescence, 90 min; % of EA-reagent control over plate median; activation, % at 11.2 µM; 6,700 tested, under 10 active; AID 1508609;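 active means mean percent activation across replicates above the confirmation screen cutoff of 4.91%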
GPR119 counter: GPR119 activation, counter-screen for GPR151 activators; AID 1508611; 6,700 tested, 0.3% active; shares compounds with GPR151 ag; activation, % at 11.2 µM; GPR119 PathHunter beta-arrestin cells, luminescence, 90 min; 0 = compound-well median, 100 = enzyme-acceptor control;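 active means mean percent activation in the counterscreen above 29.09%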;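 further: counterscreen on off-target GPR119 to flag nonselective hits from the GPR151 activator screen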
Each line names hits and unclear results; the compound was inactive in the other large screens (follow-up assays come after a bar, where shown); ! = not active in a repeat. In the library only some 3.5% were active in any assay of this set; here they are far more common.

C=CCOc1cccc(C(Nc2cc(C)ccn2)c2ccc3ccc(C)nc3c2O)c1 (centres undefined)	none
COc1ccc(-c2noc(CN(C)CCOc3ccccc3)n2)c(OC)c1OC	none
O=c1cc(CO)oc(C(Nc2cccc(F)c2)c2ccccn2)c1O (centres undefined)	none
CCC(=O)Nc1sc2c(c1C(N)=O)CCC2	none
COc1cn(CC(=O)Nc2cccc(C)c2)c(CSc2ncccn2)cc1=O	none
O=C(NCCN1CCOCC1)c1cnc(NCc2ccc3c(c2)OCO3)s1	none
NC(=O)CN1C(=O)c2cccc3cccc1c23	none
Cc1ccnc(NC(c2cccnc2)c2ccc3ccc(C)nc3c2O)c1 (centres undefined)	none
COCCOC(=O)C1=C(C)NC(C)=C(C#N)C1c1ccccc1OC(F)F (centres undefined)	none
O=[N+]([O-])c1ccc(CSC2=NCCN2S(=O)(=O)c2ccccc2)cc1	GPR151 ag 5.1 | GPR151 conf act inactive | GPR119 counter inactive
CCOc1ccccc1OCCCCN1CCOCC1	none
O=C(O)c1ccc(Cn2c(SCc3cc(=O)n4cc(Br)ccc4n3)nc3ccsc3c2=O)cc1	GPR151 ag 7.3 | GPR151 conf act inactive | GPR119 counter inactive
CCOC(=O)C1=C(O)/C(=C/c2ccc(N(C)C)cc2)N=C1C	GPR151 ag 12.2 | GPR151 conf act inactive | GPR119 counter inactive
Oc1oc(-c2ccccc2Br)nc1C=Nc1ccccc1Cl	GPR151 ag 5.0 | GPR151 conf act inactive | GPR119 counter inactive
Cc1ccc(CN2CCc3nnc(CNC(=O)c4ccccc4)n3CC2)cc1	GPR151 ag 6.0 | GPR151 conf act inactive | GPR119 counter inactive
COc1ccc(CCNC(=O)CCn2c(SCC(=O)Nc3cc(C)on3)nc3ccccc3c2=O)cc1OC	GPR151 ag 4.9 | GPR151 conf act inactive | GPR119 counter inactive
CC1CCN(C(=O)C2CCN(Cc3ccccc3O)CC2)CC1	none
N#CCn1cnc2c(nnn2-c2cccc(F)c2)c1=O	GPR151 ag 6.1 | GPR151 conf act inactive | GPR119 counter inactive
CCOC(=O)c1nnn(CC(=O)Nc2ccc(F)cc2)c1C(=O)OCC	none
O=C1/C(=C/c2cccnc2)CC/C1=C\c1cccnc1	GPR151 ag 6.5 | GPR151 conf act inactive | GPR119 counter inactive
CC(=O)c1ccc(NC(=O)COC(=O)c2ccc3c(c2)nc(C)n3-c2ccccc2)cc1	GPR151 ag 7.1 | GPR151 conf act inactive | GPR119 counter inactive
COCC(=O)N(Cc1cc2ccc(C)c(C)c2n2nnnc12)C1CCCCC1	none
O=C(CCCC(=O)OCC(=O)c1ccc(Cl)c([N+](=O)[O-])c1)Nc1ccccc1Cl	GPR151 ag 5.1 | GPR151 conf act inactive | GPR119 counter inactive
Cc1ccc(C)c(OCC(=O)N/N=C\c2cccn2C)c1	none
COC(=O)c1ccc(C2C3=C(CC(c4ccc(C)cc4)CC3=O)Nc3ccccc3N2C(C)=O)cc1 (centres undefined)	GPR151 ag 6.6 | GPR151 conf act inactive | GPR119 counter inactive
CCCCC(c1nnnn1Cc1ccco1)N1CCN(C(=O)c2ccco2)CC1 (centres undefined)	GPR151 ag 20 | GPR151 conf act inactive | GPR119 counter inactive
COc1ccccc1C(NC(=O)c1cc(OC)c(OC)c(OC)c1)c1cc(Cl)c2cccnc2c1O (centres undefined)	none
COc1ccc2c(CC(=O)OCc3c(C)noc3C)coc2c1	GPR151 ag 5.1 | GPR151 conf act inactive | GPR119 counter inactive
Cc1cc2c(cc1C)C(c1ccccc1C)CC(=O)N2 (centres undefined)	none
COc1ccc(/C=C2\C=C(c3ccccc3)N(c3ccc(C)c([N+](=O)[O-])c3)C2=O)cc1Br	none
O=C(c1ccc(Cl)cc1)N(C(=O)c1ccc(Cl)cc1)n1cnnc1	none
Cc1nnc(SCc2cc(=O)n3[nH]cnc3n2)s1	GPR151 ag 5.7 | GPR151 conf act inactive | GPR119 counter inactive
COC(=O)c1nc(N)sc1-c1ccc(Cl)c(Cl)c1	GPR151 ag 7.6 | GPR151 conf act inactive | GPR119 counter inactive
CC(=O)c1ccc(NC(=O)Nc2ccc(CC(=O)O)cc2)cc1	GPR151 ag 6.6 | GPR151 conf act inactive | GPR119 counter inactive
FC(F)(F)c1nnc2c3ccccc3c(NC3CC3)nn12	GPR151 ag 7.3 | GPR151 conf act inactive | GPR119 counter inactive
O=C(CCn1cccn1)N1CCC(c2ccncc2)CC1	none
O=C(/C=C/c1ccc(Cl)cc1)Nc1nnc(C(F)(F)F)s1	none
Cc1ccc(S(=O)(=O)Nc2cc(SCC(=O)O)c(O)c3ccccc23)c(C)c1	none
CC(C)(C)NC(=O)CN(Cc1ccccc1)S(=O)(=O)c1ccc(F)cc1	GPR151 ag 5.3 | GPR151 conf act inactive | GPR119 counter inactive
CCn1c(SCC(=O)c2cccs2)nc2c1c(=O)n(C)c(=O)n2C	GPR151 ag 5.3 | GPR151 conf act inactive | GPR119 counter inactive
OCC1CCN(C2CCCN(Cc3ccc4nonc4c3)C2)CC1 (centres undefined)	GPR151 ag 5.9 | GPR151 conf act inactive | GPR119 counter inactive
COCCCNCCCOc1c(C)cccc1C(C)(C)C	none
O=C(NC1(C(=O)Nc2ccc(Br)cc2)CCCCC1)c1cccc(O)c1	GPR151 ag 5.5 | GPR151 conf act inactive | GPR119 counter inactive
COc1ccc(C2Oc3ccc(C)cc3C3=C2C(c2cccs2)n2ncnc2N3)cc1OC (centres undefined)	none
O=C(NC1CCN(Cc2ccccc2)CC1)c1cnc(NC2CCN(Cc3ccccc3)CC2)s1	none
Cc1ccc(C(=O)Nc2cc(C(N)=O)cc(C(N)=O)c2)cc1S(=O)(=O)N1CCCCC1	GPR151 ag 6.4 | GPR151 conf act inactive | GPR119 counter inactive
O=C(COC(=O)c1ccc2ccccc2n1)c1ccc(Cl)c(Cl)c1	GPR151 ag 5.6 | GPR151 conf act inactive | GPR119 counter inactive
COc1ccc(OC(=O)COc2ccccc2Cl)cc1	GPR151 ag 7.8 | GPR151 conf act inactive | GPR119 counter inactive
Cc1ccc(-n2[nH]c(C)c(C=Nc3cccc(C(=O)O)c3)c2=O)cc1	GPR151 ag 5.4! | GPR151 conf act inactive | GPR119 counter inactive
N[C@H](CCc1ccccc1)c1nc2ccc(-c3cn[nH]c3)cc2c(=O)[nH]1	none
O=C(Nc1cccc(O)c1)c1cc([N+](=O)[O-])ccc1Cl	GPR151 ag 6.4 | GPR151 conf act inactive | GPR119 counter inactive
COc1ccc(C(=O)CC(=O)C(F)(F)F)cc1	none
Cc1[nH][nH]c(=O)c1C(c1ccc(-c2cccc([N+](=O)[O-])c2)o1)c1c(C)[nH][nH]c1=O	none
